Measured values taken from the supplement of paper PMC10849652.
Targets with a hit are over-represented here; the source holds about 7,900 in all. About 0.6% of all pairs of compound and target were hits.

Experiments:
Assay in all cases: log2 fold change, soluble protein after heating vs DMSO (PISA); higher = thermal stabilisation; K562 cells, 10 uM, 30 min; active = over 0.2 and 3.5 SD of the protein, either way, in both replicates (recomputed)
[1] = compound: C1=CC=C(C=C1)[C@H](COC2=CC3=C(C=C2)NC(=O)N3)NC(=O)C4=CC=CN(C4=O)CC5=CC(=C(C=C5)F)F
Procedure, shortened: (§1)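 K562 cells at 2×10^6 cells/mL were treated with 10 μM compound for 30 min. Aliquots were heated for 3 min across 48°C-58°C, pooled, and extracted in PBS with 0.5% NP-40 at 4°C; soluble protein was the supernatant after 21,000xg for 90 min. Soluble protein was quantified by TMTpro 16plex LC-MS/MS with channel sums equalised, and reported as log2 fold change in thermal stability against DMSO controls, with values from duplicates.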

[2] = compound: CC1=C(SC2=C1C(=N[C@H](C3=NN=C(N32)C)CC(=O)N)C4=CC=C(C=C4)Cl)C
Procedure, shortened: as §1

[3] = compound: CC1=C2C(=CC=C1)N=C(N(C2=O)C3=CC=CC=C3C)CN4C=NC5=C(N=CN=C54)N
Procedure, shortened: as §1

[4] = compound: Cc1sc2c(c1C)C(c1ccc(Cl)cc1)=N[C@@H](CC(=O)OC(C)(C)C)c1nnc(C)n1-2
Procedure, shortened: as §1

[5] = compound: c1ccc([C@@H]2C[C@H]2NC2CCNCC2)cc1
Procedure, shortened: as §1

Measured: log2 fold change

WARS1 (UniProt G3V227)
inactive: [1] 0.09 | [2] -0.089 | [3] 0.042 | [4] 0.333 | [5] -0.185

TRAPPC13 isoform 5 (UniProt A5PLN9)
UniProt A5PLN9, sequence (A5PLN9 whole entry, looked up): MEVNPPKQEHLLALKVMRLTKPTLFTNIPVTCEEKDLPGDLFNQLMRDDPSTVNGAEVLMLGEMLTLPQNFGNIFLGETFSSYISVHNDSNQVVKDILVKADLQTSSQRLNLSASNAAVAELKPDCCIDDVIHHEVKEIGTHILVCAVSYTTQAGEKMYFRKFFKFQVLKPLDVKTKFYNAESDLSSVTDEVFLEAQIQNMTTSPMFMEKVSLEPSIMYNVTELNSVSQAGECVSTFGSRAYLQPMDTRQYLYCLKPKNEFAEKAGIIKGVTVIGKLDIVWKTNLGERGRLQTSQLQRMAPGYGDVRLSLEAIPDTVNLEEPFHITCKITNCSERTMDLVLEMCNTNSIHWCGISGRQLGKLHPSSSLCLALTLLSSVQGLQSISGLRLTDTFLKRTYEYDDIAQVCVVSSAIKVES
inactive: [1] -0.055 | [2] 0.154 | [3] 0.08 | [4] -0.013 | [5] -0.017

WEE1 (UniProt P30291)
UniProt P30291, sequence (P30291 whole entry, looked up): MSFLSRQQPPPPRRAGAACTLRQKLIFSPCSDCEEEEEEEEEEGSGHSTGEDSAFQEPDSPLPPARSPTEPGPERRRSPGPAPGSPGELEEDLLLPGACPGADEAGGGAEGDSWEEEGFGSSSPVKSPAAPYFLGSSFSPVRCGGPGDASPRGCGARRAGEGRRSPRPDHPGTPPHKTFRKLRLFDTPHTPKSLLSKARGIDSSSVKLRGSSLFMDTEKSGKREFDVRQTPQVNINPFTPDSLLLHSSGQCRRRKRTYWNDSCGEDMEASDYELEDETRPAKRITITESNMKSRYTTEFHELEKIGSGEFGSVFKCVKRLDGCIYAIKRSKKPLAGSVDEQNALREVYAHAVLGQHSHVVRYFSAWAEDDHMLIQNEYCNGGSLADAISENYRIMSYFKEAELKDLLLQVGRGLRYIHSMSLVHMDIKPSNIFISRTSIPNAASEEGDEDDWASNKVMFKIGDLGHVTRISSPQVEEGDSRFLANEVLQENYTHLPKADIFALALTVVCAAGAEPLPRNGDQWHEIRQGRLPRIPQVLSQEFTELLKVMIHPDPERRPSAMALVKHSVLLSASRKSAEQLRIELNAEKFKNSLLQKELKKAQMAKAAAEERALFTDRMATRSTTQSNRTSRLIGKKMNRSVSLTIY
inactive: [1] 0.116 | [2] -0.031 | [3] -0.059 | [4] 0.132 | [5] 0.11

TRABD (UniProt Q9H4I3)
inactive: [1] 0.005 | [2] -0.034 | [3] -0.054 | [4] 0.027 | [5] -0.054

TSPAN13 (UniProt O95857)
active: [3] 0.639
inactive: [1] -0.195 | [2] 0.023 | [4] 0.076 | [5] 0.018

USP3 (UniProt Q9Y6I4)
inactive: [1] 0 | [2] 0.143 | [3] 0.036 | [4] -0.061 | [5] -0.025

TNPO2 (UniProt O14787)
inactive: [1] -0.067 | [2] 0.03 | [3] 0.158 | [4] -0.051 | [5] -0.005

USO1 isoform 2 (UniProt O60763)
inactive: [1] -0.007 | [2] 0.012 | [3] 0.028 | [4] 0.012 | [5] 0.048

TOMM5 isoform 2 (UniProt Q8N4H5)
UniProt Q8N4H5, sequence (Q8N4H5 whole entry, looked up): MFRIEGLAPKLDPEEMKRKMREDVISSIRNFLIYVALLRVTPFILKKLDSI
inactive: [1] 0.034 | [2] 0.047 | [3] -0.032 | [4] -0.029 | [5] 0.005

VPS72 isoform 2 (UniProt Q15906)
UniProt Q15906, sequence (Q15906 whole entry, looked up): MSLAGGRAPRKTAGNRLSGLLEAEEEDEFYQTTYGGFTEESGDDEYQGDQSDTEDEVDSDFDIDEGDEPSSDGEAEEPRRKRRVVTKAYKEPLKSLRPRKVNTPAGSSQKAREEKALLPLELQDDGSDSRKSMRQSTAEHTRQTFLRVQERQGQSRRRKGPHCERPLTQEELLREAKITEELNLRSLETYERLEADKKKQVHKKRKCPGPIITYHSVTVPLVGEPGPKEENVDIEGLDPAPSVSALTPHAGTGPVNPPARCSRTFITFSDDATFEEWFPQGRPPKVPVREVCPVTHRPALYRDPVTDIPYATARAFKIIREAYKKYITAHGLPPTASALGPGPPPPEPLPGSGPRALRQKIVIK
inactive: [1] 0.123 | [2] -0.106 | [3] 0.055 | [4] 0.05 | [5] -0.013

UGDH (UniProt O60701)
inactive: [1] 0.025 | [2] 0.052 | [3] 0.103 | [4] -0.04 | [5] -0.038

UBA1 (UniProt P22314)
UniProt P22314, sequence (P22314 whole entry, looked up): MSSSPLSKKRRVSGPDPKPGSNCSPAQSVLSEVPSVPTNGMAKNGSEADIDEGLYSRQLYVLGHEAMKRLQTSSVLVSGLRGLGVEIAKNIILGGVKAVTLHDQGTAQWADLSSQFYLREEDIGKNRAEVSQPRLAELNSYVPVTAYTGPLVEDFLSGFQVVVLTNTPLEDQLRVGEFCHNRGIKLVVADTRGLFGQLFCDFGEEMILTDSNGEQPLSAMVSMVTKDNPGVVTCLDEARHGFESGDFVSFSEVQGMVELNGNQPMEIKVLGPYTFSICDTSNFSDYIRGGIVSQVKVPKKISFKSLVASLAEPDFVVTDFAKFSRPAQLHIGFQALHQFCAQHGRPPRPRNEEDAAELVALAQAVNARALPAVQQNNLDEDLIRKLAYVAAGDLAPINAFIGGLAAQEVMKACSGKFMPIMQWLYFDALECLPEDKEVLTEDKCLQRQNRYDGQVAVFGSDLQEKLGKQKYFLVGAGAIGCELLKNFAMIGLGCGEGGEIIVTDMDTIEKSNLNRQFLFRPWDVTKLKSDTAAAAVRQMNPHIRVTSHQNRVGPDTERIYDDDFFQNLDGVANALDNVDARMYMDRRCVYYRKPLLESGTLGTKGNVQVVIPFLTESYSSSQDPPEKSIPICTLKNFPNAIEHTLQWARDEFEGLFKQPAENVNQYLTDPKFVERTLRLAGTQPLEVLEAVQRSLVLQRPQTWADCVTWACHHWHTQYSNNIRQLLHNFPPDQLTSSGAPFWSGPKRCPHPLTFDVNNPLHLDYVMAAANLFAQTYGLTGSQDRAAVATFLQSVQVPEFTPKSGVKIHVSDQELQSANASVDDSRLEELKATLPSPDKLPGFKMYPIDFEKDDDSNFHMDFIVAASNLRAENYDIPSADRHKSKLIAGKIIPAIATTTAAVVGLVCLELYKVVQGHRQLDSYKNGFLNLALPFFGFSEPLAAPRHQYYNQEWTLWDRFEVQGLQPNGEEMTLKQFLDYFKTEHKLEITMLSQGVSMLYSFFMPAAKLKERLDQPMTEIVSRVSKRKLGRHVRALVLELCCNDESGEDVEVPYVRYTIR
inactive: [1] -0.162 | [2] 0.044 | [3] 0.134 | [4] 0.044 | [5] -0.08

VARS2, A0A0G2JL52
inactive: [1] -0.006 | [2] 0.006 | [3] 0.044 | [4] -0.004 | [5] -0.015

TNNC2 (UniProt P02585)
inactive: [1] 0.043 | [2] 0.004 | [3] 0.06 | [4] -0.624 | [5] 0.031

TMEM208 (UniProt Q9BTX3)
inactive: [1] -0.101 | [2] 0.02 | [3] 0.088 | [4] -0.14 | [5] 0.031

VDAC1 (UniProt P21796)
inactive: [1] 0.047 | [2] 0.008 | [3] -0.024 | [4] -0.007 | [5] 0.026

USP15 (UniProt Q9Y4E8)
UniProt Q9Y4E8, sequence (Q9Y4E8 whole entry, looked up): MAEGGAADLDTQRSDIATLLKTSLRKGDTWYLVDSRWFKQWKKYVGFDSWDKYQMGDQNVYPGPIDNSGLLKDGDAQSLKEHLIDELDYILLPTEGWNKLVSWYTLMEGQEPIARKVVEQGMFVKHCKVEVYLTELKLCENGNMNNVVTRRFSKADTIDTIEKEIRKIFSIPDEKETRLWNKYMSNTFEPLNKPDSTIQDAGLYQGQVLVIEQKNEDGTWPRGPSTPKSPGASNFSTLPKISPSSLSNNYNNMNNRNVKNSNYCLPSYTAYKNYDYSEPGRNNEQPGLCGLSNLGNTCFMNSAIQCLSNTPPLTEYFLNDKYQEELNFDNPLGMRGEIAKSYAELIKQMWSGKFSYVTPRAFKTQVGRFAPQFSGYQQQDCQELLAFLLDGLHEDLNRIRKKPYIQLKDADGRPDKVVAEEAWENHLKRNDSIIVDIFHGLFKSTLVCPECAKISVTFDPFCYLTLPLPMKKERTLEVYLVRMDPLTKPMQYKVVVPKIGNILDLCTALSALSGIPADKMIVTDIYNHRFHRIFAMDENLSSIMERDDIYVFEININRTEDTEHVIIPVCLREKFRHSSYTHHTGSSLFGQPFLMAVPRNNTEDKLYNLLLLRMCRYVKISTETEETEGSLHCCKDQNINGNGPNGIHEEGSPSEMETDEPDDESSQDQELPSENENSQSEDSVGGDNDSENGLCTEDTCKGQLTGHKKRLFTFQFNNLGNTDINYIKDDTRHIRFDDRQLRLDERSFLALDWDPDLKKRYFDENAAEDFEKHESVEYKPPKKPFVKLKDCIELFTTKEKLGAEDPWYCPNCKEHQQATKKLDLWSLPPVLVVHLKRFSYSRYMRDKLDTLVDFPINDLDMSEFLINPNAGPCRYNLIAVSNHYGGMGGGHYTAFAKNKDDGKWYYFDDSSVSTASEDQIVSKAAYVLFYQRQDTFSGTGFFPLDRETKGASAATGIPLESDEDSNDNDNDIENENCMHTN
inactive: [1] -0.038 | [2] 0.035 | [3] 0.059 | [4] 0.008 | [5] -0.016

WASHC3 (UniProt Q9Y3C0)
inactive: [1] 0.015 | [2] -0.022 | [3] 0.045 | [4] -0.001 | [5] 0.028

TRMT10C (UniProt Q7L0Y3)
inactive: [1] -0.018 | [2] 0.029 | [3] 0.085 | [4] 0.005 | [5] -0.08

TRMT10A (UniProt Q8TBZ6)
inactive: [1] -0.038 | [2] 0.028 | [3] 0.006 | [4] -0.033 | [5] -0.055

VRK1 (UniProt Q99986)
inactive: [1] -0.13 | [2] 0.02 | [3] 0.178 | [4] -0.019 | [5] -0.136

VPS18 (UniProt Q9P253)
UniProt Q9P253, sequence (Q9P253 whole entry, looked up): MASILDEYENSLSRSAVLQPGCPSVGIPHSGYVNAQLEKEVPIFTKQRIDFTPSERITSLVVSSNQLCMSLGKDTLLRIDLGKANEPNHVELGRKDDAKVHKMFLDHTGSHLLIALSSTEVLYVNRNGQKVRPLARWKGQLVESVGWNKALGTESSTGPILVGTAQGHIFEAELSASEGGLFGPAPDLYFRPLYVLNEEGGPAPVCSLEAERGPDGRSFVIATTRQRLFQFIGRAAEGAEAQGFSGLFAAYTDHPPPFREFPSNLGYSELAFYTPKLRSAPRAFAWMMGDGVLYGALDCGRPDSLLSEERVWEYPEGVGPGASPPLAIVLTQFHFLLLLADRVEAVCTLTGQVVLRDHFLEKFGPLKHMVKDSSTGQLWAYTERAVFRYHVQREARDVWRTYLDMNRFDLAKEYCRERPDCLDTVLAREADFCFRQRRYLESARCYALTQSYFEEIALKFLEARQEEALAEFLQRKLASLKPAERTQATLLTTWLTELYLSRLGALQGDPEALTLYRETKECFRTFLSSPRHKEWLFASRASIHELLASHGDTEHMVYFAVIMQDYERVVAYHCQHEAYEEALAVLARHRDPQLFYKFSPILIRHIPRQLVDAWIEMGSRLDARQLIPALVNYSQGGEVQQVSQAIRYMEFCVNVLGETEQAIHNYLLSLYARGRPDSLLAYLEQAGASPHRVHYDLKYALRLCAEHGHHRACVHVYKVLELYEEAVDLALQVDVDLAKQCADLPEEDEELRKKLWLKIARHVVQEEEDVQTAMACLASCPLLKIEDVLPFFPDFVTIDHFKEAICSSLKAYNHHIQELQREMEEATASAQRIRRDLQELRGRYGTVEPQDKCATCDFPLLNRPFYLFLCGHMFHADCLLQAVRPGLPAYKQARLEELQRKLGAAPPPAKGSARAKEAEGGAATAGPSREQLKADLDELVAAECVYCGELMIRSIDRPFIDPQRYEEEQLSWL
inactive: [1] 0.014 | [2] -0.052 | [3] -0.03 | [4] -0.03 | [5] 0.004

UFM1 (UniProt P61960)
UniProt P61960, sequence (P61960 whole entry, looked up): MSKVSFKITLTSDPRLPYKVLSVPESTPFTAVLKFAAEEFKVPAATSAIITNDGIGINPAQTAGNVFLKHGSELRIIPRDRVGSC
inactive: [1] -0.019 | [2] 0.363 | [3] 0.049 | [4] -0.164 | [5] 0.083

WARS2 (UniProt Q9UGM6)
UniProt Q9UGM6, sequence (Q9UGM6 whole entry, looked up): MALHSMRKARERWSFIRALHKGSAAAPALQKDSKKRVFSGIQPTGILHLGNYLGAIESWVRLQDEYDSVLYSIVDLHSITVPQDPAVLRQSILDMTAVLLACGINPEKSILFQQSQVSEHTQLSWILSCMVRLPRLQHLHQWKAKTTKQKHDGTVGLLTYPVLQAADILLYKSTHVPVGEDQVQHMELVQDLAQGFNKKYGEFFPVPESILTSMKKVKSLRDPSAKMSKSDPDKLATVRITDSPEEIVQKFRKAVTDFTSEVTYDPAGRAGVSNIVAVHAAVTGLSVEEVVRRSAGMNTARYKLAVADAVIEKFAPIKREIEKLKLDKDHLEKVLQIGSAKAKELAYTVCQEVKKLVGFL
inactive: [1] -0.025 | [2] -0.009 | [3] 0.104 | [4] -0.002 | [5] 0.06
